Results on 10 compounds are retold here after PubChem BioAssay (NCATS).

Unmarked numbers belong to inactive results. Inconclusive results are not listed. The source made the active and inactive calls. Unless noted, the call rests on the fitted dose curve; in most records, active means well fitted curve in the direction sought with a large enough effect; inconclusive means small, poorly fitted or top-dose-only effect, or another doubt; inactive means no such curve, though single readings can be large; an effect the other way counts as inactive or inconclusive.

Assay [1] concerns the target Lysosomal acid glucosylceramidase (Homo sapiens) (UniProt P04062). Briefly: Glucocerebrosidase-p2 (AID 348; in the data active means potency below about 10 µM; further: potency means the concentration at half of the fitted maximal effect). The settings on record: purified GBA, blue fluorogenic substrate, 40 min. In a few lines: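 Normal human glucocerebrosidase (0.2 nM) with blue fluorogenic substrate (80 uM final) in citrate/phosphate pH 5.9 with 10mM sodium taurocholate, 0.01% tween-20; 40 min RT, NaOH/glycine stop; fluorescence Ex 365/Em 440; AC50 from a titration from 0.6 nM upwards.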

Assay [2] is described as follows: AP1 Signaling Pathway (AID 357; active means well fitted curve in either direction with a large enough effect, not every such curve was filed as active; further: on the % scale 0 is the no-effect control and ±100 the full control effect). The settings on record: ME-180 AP-1-bla reporter, EGF-induced, beta-lactamase ratio, 5 h; at 7.69 µM (top of the series) unless noted. A digest of the protocol: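 Cells are seeded overnight, exposed to compound titrations and an EC50 level of EGF for 5 hours at 37 °C, then loaded with CCF4 dye for 2.5 hours. Beta-lactamase activity under the AP-1 element is read as a blue/green ratio.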

A short description of assay [3]: NFAT Signaling Pathway (AID 444; active means well fitted curve in either direction with a large enough effect, not every such curve was filed as active;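 further: carbachol stimulus at about its EC50 of 1 µM final; on the % scale 0 is the no-effect control and ±100 the full control effect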). As to conditions: Jurkat NFAT-bla M1, carbachol, beta-lactamase ratio, 5 h; at 7.69 µM (top of the series) unless noted. A digest of the protocol:
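Read-out: CCF4 FRET ratio (460 nm/530 nm) after 1 h RT dye loading, used for %activity and AC50 from titration series. Cells: Jurkat NFAT-β-lactamase/M1 line, treated with compound plus 1 uM carbachol for 5 h, 37 °C.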

Assay [4] can be described thus: Stat Signaling Pathway (AID 446; active means well fitted curve in either direction with a large enough effect, not every such curve was filed as active;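 further: ME-180 cervical cancer cells given 40 pM IL-6 alongside compound; SIE-controlled beta-lactamase reporter measured as 460/530 nm FRET emission ratio; on the % scale 0 is the no-effect control and ±100 the full control effect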). As to conditions: ME-180 SIE beta-lactamase reporter, IL-6 stimulated, 5 h; series mostly up to 7.69 µM. In a few lines:
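Overnight-plated ME-180 cells bearing a STAT Inducible Element beta-lactamase reporter; 5 h co-exposure to compound and 40 pM IL-6; values normalized to 300 pM IL-6 and 125 nM JAK inhibitor controls.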

Assay [5] addresses Glucocorticoid receptor (Homo sapiens) (UniProt P04150). Briefly: GR-GFP Redistribution (AID 450;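 active means compounds whose dose series gives a full or clear partial fitted curve of increased nuclear translocation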; further: potency means the concentration at half of the fitted maximal effect). As to conditions: U2OS GR-GFP nuclear translocation, laser cytometry, 2 h.
For assay [6] the target is unchanged. Briefly: GR-EFC Redistribution (AID 451; calls by dose curve; further: potency means the concentration at half of the fitted maximal effect). The settings on record: CHO-K1 GR-EFC translocation, beta-gal luminescence, 2 h. In a few lines:
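Translocation of GR-ED fusion to nuclear EA restores b-gal, read by luminescence after 1 h room-temperature detection. Engineered CHO-K1 biosensor cells, 1,000/well, exposed 2 h at 37 C to titrations up to 46 uM final.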

Assay [7] has as its target Cytochrome P450 3A4 (Homo sapiens) (UniProt P08684). In words: qHTS Assay for Activators of Cytochrome P450 3A4 (AID 885). Further: nearly all actives have a fitted effect of over 65% in size. As to conditions: recombinant CYP3A4, Luciferin-PPXE luminescence, 60 min; series mostly up to 57.1 µM. In a few lines:
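Using 20nM recombinant human CYP3A4 in potassium phosphate (200mM), substrate Luciferin-PPXE at 25uM, luminescent luciferin detection followed a 60-min RT NADPH reaction; data scaled to 57 uM ketoconazole.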

For assay [8], the target named is Dual specificity protein kinase CLK4 (Homo sapiens) (UniProt Q9HAZ1). In words: qHTS Assay for Inhibitors of CDC-like Kinase 4 (Kinase-Glo Assay) (AID 1770). Further: nearly all actives have a fitted effect of over 65% in size. Further: potency means the concentration at half of the fitted maximal effect. The settings on record: recombinant Clk4, Kinase-Glo ATP depletion luminescence; series mostly up to 66.7 µM. In a few lines:
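Inhibition was judged from remaining ATP, measured by Ultra-Glo luciferase bioluminescence after Clk4 (25 nM) had acted on RS peptide at 1 uM ATP for 4.5 hours, room temperature.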
For orientation: In qHTS, concentration-response curves come from the screen itself.

The target is the same in assay [9]. Briefly: qHTS Assay for Inhibitors of CDC-like Kinase 4 (ADP-Glo Assay) (AID 1771). Further: nearly all actives have a fitted effect of over 70% in size. Further: potency means the concentration at half of the fitted maximal effect. The settings on record: recombinant CLK4, ADP-Glo luminescence; series mostly up to 80 µM. A digest of the protocol: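 ADP production was read by ADP-Glo luminescence after residual ATP depletion, following 1 h room-temperature reaction of 25 nM Clk4, 1 uM ATP and 100 uM RS peptide with MgCl2, EGTA, DTT and Triton X-100.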

Assay [10] has as its target Ubiquitin carboxyl-terminal hydrolase 1 (Homo sapiens) (UniProt O94782). In words: Inhibitors of USP1/UAF1: Pilot qHTS (AID 504865).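 Further: rhodamine fluorescence freed from ubiquitin-rhodamine substrate followed over time; top concentration of the series differs between compounds; on the % scale 0 is the no-effect control and ±100 the full control effect; nearly all actives have a fitted effect of over 35% in size.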 The settings on record: purified USP1/UAF1, Ub-rhodamine cleavage fluorescence; series mostly up to 54.9 µM. In a few lines: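 Kinetic fluorescence assay: 1nM USP1/UAF1, 15 min compound preincubation, then 150nM Ub-Rho; 480/540 nm.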
In assay [11] the target is 3',5'-cyclic-AMP phosphodiesterase 4B (Homo sapiens) (UniProt Q07343). In words: qHTS Assay for Inhibitors of PDE-IV (AID 607; active means well fitted activation curve with a large enough effect in the main read-out, with a control signal flat, not every such curve was filed as active; further: % of control where 0% means no effect). The settings on record: HEK293 ACTOne CNG channel cells, membrane potential fluorescence; series mostly up to 22.9 µM. In a few lines:
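Live HEK293 cells with a modified cyclic nucleotide-gated (CNG) channel report intracellular cAMP via membrane-potential dye fluorescence (ex 535/em 590 nm). Endogenous PDE-IV was targeted. Compounds were tested at up to 22.9 uM final; RO 20-1724 100 uM served as control.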

Assay [12] has as its target Mitogen-activated protein kinase 10 (Mus musculus) (UniProt Q61831). In words: JNK3 AlphaScreen Assay (AID 530; active means well fitted curve in either direction with a large enough effect, not every such curve was filed as active;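 further: kinase came from lysate of stimulated human HepG2 cells; signal reports phosphorylation of biotinylated GST-cJun 1-79 at Ser73 with 10 µM ATP; on the % scale 0 is the no-effect control and ±100 the full control effect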). The settings on record: JNK3 lysate, c-Jun phosphorylation; series mostly up to 57.1 µM. A digest of the protocol:
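qHTS titrations with 15 min compound pre-incubation before adding ATP (10 uM final). Read-out: AlphaScreen of Ser73-phosphorylated biotin-GST-cJun using HepG2 lysate JNK3 activated by IL-1β and TNFα.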
(Alpha assays give light when donor and acceptor beads are brought close together.)

Assay [13] concerns the target Cytochrome P450 2C19 (Homo sapiens) (UniProt P33261). Briefly: qHTS Assay for Inhibitors and Substrates of Cytochrome P450 2C19 (AID 899). Further: potency means the concentration at half of the fitted maximal effect; nearly all actives have a fitted effect of over 60% in size. As to conditions: recombinant CYP2C19, luciferin-H EGE luminescence; series mostly up to 57.1 µM. A digest of the protocol:
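Reactions contain 5nM enzyme, 10uM Luciferin-H EGE (KM) and 50mM KPO4; compound preincubates 10 min at 37C, NADPH regeneration starts turnover for 60 min. Luminescence after detection reagent gives activity.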

Assay [14] addresses Cytochrome P450 3A4 (Homo sapiens) (UniProt P08684). Briefly: qHTS Assay for Inhibitors and Substrates of Cytochrome P450 3A4 (AID 884). Further: potency means the concentration at half of the fitted maximal effect; nearly all actives have a fitted effect of over 50% in size. As to conditions: recombinant CYP3A4, Luciferin-PPXE luminescence; series mostly up to 57.1 µM. In a few lines:
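Luminescent readout of luciferin produced by CYP3A4 (20 nM) dealkylation of Luciferin-PPXE, 25 uM (its KM). NADPH-driven reaction ran 60 min at RT after 10 min compound preincubation; data scaled to 57 uM ketoconazole as 100% inhibition.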

For assay [15], the target named is Dual specificity protein kinase CLK4 (Homo sapiens) (UniProt Q9HAZ1). In words: qHTS Assay for Inhibitors of CDC-like Kinase 4 (ADP-FP Assay) (AID 1795).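 Further: recombinant human CLK4 phosphorylating RS repeat peptide at 1 µM ATP; on the % scale 0 is the no-effect control and ±100 the full control effect; nearly all actives have a fitted effect of over 60% in size.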 As to conditions: Transcreener ADP fluorescence polarization; series mostly up to 50 µM. In a few lines: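 Inhibition of ADP formation by 6.25 nM Clk4 is measured using 1 uM ATP and 100 uM RS repeat peptide over one hour. Produced ADP displaces a fluorescent tracer from antibody, lowering polarization.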

Assay [16] concerns the target Cytochrome P450 1A2 (Homo sapiens) (UniProt P05177). Briefly: p450-cyp1a2 (AID 410; calls by dose curve; further: potency means the concentration at half of the fitted maximal effect). The settings on record: recombinant CYP1A2, luciferin-ME demethylation, luminescence; series mostly up to 57 µM. A digest of the protocol:
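Luminescent demethylation readout: Luciferin-ME (100uM, equal to Km) turned over by 20nM CYP1A2 for 60 min at room temperature after NADPH regeneration addition, following 10 min compound preincubation. Normalization used 57 uM furafylline as full inhibition.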

The nature of assay [17]: qHTS Assay for Identification of Small Molecule Agonists for Hypoxia Response Element Signaling Pathway (AID 914; active means well fitted activation curve with a large enough effect in the signal ratio, with a control signal flat, not every such curve was filed as active; the % refers to the signal ratio; further: % of control where 0% means no effect). As to conditions: ME-180 (cervical carcinoma) HRE-bla reporter, beta-lactamase ratio, CoCl2, 17 h; activation: stronger effect = higher value. In a few lines: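 HRE-bla ME-180 cells, overnight plating in Opti-MEM with 0.5% dialyzed FBS; cpd titration + EC50 CoCl2, 17 h, 37 degrees Celsius; CCF4 2.5 h RT; 460/530 nm ratio; AC50.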

Cytochrome P450 3A4 (Homo sapiens), sequence (P08684 whole entry, looked up): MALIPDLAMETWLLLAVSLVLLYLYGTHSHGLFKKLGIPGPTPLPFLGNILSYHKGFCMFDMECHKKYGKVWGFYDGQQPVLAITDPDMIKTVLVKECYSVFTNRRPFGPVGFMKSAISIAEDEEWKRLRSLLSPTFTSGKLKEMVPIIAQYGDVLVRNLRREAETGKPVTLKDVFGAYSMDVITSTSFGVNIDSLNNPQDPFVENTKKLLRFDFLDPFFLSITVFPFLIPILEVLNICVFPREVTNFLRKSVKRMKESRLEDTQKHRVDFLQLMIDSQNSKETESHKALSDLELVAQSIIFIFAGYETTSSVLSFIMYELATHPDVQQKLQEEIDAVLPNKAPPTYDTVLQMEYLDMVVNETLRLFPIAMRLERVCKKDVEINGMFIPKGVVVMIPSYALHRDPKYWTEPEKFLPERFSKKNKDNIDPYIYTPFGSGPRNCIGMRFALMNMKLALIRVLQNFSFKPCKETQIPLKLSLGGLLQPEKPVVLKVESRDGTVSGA
Ubiquitin carboxyl-terminal hydrolase 1 (Homo sapiens), sequence (O94782 whole entry, looked up): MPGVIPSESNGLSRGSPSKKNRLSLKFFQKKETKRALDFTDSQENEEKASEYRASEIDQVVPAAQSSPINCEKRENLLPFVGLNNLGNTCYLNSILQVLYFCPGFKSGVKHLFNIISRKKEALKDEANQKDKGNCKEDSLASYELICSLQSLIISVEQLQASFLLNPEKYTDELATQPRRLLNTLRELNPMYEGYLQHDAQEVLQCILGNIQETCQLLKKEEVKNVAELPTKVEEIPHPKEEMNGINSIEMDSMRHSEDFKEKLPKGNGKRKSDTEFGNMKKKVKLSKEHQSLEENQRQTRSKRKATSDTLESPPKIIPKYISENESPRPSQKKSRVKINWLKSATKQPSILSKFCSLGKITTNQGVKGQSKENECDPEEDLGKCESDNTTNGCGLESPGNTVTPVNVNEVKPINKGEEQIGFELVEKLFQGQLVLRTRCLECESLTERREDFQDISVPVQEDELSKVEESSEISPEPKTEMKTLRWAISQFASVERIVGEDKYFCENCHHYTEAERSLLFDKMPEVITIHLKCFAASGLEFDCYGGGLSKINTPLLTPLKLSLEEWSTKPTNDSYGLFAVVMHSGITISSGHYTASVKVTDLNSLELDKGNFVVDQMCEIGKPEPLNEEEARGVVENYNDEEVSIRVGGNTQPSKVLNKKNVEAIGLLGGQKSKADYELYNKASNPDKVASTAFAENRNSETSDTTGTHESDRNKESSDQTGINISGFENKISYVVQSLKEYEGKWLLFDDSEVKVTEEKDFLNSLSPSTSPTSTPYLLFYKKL
Cytochrome P450 1A2 (Homo sapiens), sequence (P05177 whole entry, looked up): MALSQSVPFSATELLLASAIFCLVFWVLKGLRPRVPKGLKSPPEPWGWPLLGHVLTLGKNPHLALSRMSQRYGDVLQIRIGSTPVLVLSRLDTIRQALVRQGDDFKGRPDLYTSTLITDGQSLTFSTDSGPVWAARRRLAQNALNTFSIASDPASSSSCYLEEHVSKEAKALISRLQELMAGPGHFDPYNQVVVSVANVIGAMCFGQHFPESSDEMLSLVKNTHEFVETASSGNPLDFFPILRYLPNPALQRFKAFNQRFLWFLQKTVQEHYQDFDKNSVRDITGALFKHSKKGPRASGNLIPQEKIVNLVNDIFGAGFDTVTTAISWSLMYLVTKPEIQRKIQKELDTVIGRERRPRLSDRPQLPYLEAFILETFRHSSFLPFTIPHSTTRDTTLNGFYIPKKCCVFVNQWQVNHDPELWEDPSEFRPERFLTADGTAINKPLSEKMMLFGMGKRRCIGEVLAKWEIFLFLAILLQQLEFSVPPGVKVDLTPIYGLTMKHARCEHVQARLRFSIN
Glucocorticoid receptor (Homo sapiens), sequence (P04150 whole entry, looked up): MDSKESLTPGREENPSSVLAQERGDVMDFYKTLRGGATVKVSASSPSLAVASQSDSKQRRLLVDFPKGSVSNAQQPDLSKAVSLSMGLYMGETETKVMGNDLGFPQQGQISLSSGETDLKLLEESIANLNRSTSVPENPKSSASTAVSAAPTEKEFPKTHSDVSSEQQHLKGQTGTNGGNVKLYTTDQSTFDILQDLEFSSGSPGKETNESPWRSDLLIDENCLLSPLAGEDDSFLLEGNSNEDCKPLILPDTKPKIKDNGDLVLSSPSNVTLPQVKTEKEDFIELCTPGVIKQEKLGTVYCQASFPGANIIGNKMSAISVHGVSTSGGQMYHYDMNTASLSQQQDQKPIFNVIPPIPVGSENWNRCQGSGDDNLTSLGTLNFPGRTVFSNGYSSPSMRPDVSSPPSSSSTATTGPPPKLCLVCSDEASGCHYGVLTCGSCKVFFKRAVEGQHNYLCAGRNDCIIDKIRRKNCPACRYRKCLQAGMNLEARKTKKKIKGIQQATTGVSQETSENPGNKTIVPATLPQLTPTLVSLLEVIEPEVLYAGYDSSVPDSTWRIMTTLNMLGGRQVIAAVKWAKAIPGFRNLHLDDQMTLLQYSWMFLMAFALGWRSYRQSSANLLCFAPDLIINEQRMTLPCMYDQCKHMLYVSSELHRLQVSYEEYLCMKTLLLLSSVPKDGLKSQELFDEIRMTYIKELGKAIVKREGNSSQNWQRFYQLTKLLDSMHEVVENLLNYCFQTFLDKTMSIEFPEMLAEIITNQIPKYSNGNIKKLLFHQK
Lysosomal acid glucosylceramidase (Homo sapiens), sequence (P04062 whole entry, looked up): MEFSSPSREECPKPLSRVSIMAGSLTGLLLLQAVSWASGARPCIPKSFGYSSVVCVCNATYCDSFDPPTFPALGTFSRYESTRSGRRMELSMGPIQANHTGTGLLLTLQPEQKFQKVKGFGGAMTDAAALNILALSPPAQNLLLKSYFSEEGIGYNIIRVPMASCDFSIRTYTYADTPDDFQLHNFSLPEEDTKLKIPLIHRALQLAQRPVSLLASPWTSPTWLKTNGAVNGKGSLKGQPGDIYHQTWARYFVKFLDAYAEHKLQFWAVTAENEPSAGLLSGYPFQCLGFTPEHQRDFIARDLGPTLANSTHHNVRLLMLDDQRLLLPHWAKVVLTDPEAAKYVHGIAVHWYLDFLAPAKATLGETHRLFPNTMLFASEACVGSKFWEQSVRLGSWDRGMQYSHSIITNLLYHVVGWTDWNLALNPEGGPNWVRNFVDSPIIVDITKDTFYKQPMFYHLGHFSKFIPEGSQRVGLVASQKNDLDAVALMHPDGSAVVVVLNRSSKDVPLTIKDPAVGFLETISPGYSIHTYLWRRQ
Dual specificity protein kinase CLK4 (Homo sapiens), sequence (Q9HAZ1 whole entry, looked up): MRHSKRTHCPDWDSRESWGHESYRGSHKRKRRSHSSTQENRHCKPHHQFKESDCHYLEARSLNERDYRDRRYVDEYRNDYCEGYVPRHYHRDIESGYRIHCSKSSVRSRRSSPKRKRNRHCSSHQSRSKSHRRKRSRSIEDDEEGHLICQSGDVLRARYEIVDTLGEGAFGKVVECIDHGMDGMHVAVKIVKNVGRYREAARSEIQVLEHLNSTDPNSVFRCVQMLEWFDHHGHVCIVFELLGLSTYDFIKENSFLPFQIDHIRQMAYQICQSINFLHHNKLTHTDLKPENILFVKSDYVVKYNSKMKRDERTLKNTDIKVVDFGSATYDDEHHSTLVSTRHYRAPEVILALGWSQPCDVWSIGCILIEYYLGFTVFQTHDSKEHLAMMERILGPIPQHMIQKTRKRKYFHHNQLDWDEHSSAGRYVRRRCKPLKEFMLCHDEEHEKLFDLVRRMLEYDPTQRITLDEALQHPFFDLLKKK
3',5'-cyclic-AMP phosphodiesterase 4B (Homo sapiens), sequence (Q07343 whole entry, looked up): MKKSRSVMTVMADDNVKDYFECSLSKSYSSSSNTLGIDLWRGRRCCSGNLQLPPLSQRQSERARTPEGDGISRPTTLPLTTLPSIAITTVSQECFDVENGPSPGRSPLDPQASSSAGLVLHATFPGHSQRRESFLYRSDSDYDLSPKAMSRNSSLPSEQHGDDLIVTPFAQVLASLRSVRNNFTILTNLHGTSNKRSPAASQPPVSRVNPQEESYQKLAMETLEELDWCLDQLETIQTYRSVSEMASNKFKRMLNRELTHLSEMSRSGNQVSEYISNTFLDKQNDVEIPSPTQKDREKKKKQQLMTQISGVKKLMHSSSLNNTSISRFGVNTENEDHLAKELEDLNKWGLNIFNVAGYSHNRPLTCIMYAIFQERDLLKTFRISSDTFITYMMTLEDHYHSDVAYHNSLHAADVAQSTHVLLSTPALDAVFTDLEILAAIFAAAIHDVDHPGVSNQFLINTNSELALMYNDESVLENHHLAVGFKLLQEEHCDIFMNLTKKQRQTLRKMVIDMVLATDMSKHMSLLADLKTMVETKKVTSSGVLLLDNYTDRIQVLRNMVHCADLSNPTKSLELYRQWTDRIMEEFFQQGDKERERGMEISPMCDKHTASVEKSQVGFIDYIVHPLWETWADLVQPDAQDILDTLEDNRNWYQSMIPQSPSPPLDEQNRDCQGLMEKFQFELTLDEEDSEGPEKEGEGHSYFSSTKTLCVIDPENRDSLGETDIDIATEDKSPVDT
Cytochrome P450 2C19 (Homo sapiens), sequence (P33261 whole entry, looked up): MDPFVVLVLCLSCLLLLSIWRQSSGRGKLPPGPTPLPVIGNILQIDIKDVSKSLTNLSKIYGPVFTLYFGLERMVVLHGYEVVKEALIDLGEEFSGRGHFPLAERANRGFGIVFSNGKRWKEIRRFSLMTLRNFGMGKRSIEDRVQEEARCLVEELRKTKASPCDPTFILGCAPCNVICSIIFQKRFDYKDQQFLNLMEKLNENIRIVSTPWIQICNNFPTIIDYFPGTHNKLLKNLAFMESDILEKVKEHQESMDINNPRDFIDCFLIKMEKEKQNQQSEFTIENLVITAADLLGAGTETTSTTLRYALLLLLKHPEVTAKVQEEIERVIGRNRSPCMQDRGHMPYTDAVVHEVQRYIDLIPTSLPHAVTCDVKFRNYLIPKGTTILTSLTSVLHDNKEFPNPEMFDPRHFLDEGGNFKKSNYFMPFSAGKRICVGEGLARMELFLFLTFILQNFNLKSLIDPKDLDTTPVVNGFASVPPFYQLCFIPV

For the compound `COCCn1c(=O)c(CCc2ccccc2)nc2cnc(N(C)C)nc21`, the Potency in assay [1] is > 11.4 µM; in assay [5] it was > 9.22 µM; in assay [6], > 46 µM. Moreover, the activity change, negative = inhibition in [2] was -26.9%; in assay [3], 3.37%. The result in assay [4] and in assay [7] was inactive. For the same compound, the Potency result in [8], in [9] and in [10] was “inactive” throughout.

Turning to `COc1ccc2[nH]cc(CCNc3ncncc3-c3ccc4c(c3)OCO4)c2c1`, the Potency in assay [1] was > 11.4 µM; in [5], > 46 µM; in assay [6] it was > 46 µM; in assay [8], 8.91 µM (active); in [9], 7.08 µM (active). For the same compound, the activity change, negative = inhibition in assay [2] was -27.8%. For the same compound, the Potency entry in assay [11] and in assay [10] was “inactive” each time.

On to `COc1cccc(-c2ccc3ncnc(N4CCNCC4)c3c2)c1`, for which the Potency in assay [1] is > 11.4 µM; in assay [5], > 46 µM; in assay [6], > 46 µM; in assay [13], 3.16 µM (active); in assay [8], 1.78 µM (active); in [9], 2 µM (active). Further, the values for the activity change, negative = inhibition in assay [2] and in assay [3] were 1.7% and 11.4%, respectively. Further, the Potency result in assay [12] and in assay [10] was “inactive” throughout. Moreover, the result in [7] was inactive.

In the case of `c1cn(-c2ncnc3ccc(-c4ccoc4)cc23)cn1`, the Potency in assay [1] was > 11.4 µM; in assay [5], > 46 µM; in [6] it was > 46 µM; in assay [14] it was 0.631 µM (active); in [8], 0.141 µM (active); in [9] it was 0.199 µM (active). For the same compound, the activity change, negative = inhibition in assay [3] was -5.74%. The compound was classed as inactive in assay [4]. In addition, the Potency entry in [12], in assay [11] and in [10] was “inactive” each time.

With `COc1ccc(Oc2ncc3nc(-c4cccc(C#N)c4)c(=O)n(CCC#N)c3n2)cc1`, the Potency in assay [1] was > 11.4 µM; in assay [5], > 9.22 µM; in assay [6], > 46 µM. Besides, the activity change, negative = inhibition was -20.3% in assay [2] and 14.2% in assay [3]. In addition, the compound was classed as inactive in [4]. In addition, the Potency entry in assay [8], in assay [15] and in [10] was “inactive” throughout.

Turning to `CN(C)C(=O)c1ccc(-c2nc(Nc3ccccc3)c3ccccc3n2)cc1`, the activity change, negative = inhibition in assay [2] is -10.3%; in assay [3], 2.53%. Besides, the Potency in assay [16] was 0.398 µM (active); in assay [5], > 46 µM; in [6], > 46 µM; in [8] it was 15.8 µM (active); in [9], 28.2 µM (active). Besides, the compound was classed as inactive in assay [4] and in assay [7]. Besides, the Potency result in assay [12] and in assay [10] was “inactive” throughout.

As to `COc1cccc(-c2ccc3ncnc(NCc4cnc(C)cn4)c3c2)c1`, the Potency was 2.51 µM (active) in assay [16]; > 46 µM in assay [5]; > 46 µM in assay [6]; 7.94 µM (active) in assay [14]; 3.16 µM (active) in assay [8]; 2.51 µM (active) in assay [9]. Besides, the activity change, negative = inhibition in [3] is 27.1%. The compound was classed as inactive in [4] and in assay [7]. The Potency entry in assay [11] and in assay [10] was “inactive” throughout. Further, the activation in [17] was -8.99%.

Turning to `CN(C)c1nc(-c2cccc(C#N)c2)nc2ccccc12`, in [2], the activity change, negative = inhibition is 2.42%. In assay [4], the compound was called inactive. The Potency was > 46 µM in assay [5], > 46 µM in assay [6], 15.8 µM (active) in [8] and 15.8 µM (active) in assay [9]. Besides, the Potency result in assay [10] was “inactive”.

Consider `COCCn1c(=O)c(-c2ccccc2)nc2cnc(Oc3cccc(Cl)c3)nc21`, for which the Potency is > 11.4 µM in assay [1], 1 µM (active) in [16], > 9.22 µM in assay [5] and > 46 µM in assay [6]. Moreover, the activity change, negative = inhibition in assay [3] was -9.21%. Moreover, the call in assay [4] was inactive. For the same compound, the Potency result in assay [11], in [8], in assay [9] and in assay [10] was “inactive” each time.

As for `CN1CCN(c2ncc3nc(-c4cn(C)c5ccccc45)c(=O)n(C[C@H]4CCCO4)c3n2)CC1`, the Potency in [1] is > 11.4 µM; in [5], > 46 µM; in [6], > 46 µM. Besides, the activity change, negative = inhibition in assay [2] is -8.04%; in [3], 3.64%. The compound was classed as inactive in assay [4]. Moreover, the Potency result in [11], in assay [8], in [9] and in [10] was “inactive” throughout.
